Here are results for two molecules from ChEMBL document CHEMBL2218924, “A broad activity screen in support of a chemogenomic map for kinase signalling research and drug discovery” (Biochem J, 2013).

Test [1] concerns the target Serine/threonine-protein kinase 33 (Homo sapiens) (UniProt Q9BYT3). The following applies: at 1 µM.
Test [2] has the same target. The following applies: at 10 µM.
Test [3] addresses Serine/threonine-protein kinase PLK2 (Homo sapiens) (UniProt Q9NYY3). The following applies: at 10 µM.
The target in test [4] is Tyrosine-protein kinase SYK (Homo sapiens) (UniProt P43405). The following applies: at 1 µM.
For test [5] the target is unchanged. The settings on record: at 10 µM.
Test [6] addresses T1, Mitogen-activated protein kinase kinase kinase 7 (Homo sapiens) (UniProt O43318).
T1 sequence (whole entry): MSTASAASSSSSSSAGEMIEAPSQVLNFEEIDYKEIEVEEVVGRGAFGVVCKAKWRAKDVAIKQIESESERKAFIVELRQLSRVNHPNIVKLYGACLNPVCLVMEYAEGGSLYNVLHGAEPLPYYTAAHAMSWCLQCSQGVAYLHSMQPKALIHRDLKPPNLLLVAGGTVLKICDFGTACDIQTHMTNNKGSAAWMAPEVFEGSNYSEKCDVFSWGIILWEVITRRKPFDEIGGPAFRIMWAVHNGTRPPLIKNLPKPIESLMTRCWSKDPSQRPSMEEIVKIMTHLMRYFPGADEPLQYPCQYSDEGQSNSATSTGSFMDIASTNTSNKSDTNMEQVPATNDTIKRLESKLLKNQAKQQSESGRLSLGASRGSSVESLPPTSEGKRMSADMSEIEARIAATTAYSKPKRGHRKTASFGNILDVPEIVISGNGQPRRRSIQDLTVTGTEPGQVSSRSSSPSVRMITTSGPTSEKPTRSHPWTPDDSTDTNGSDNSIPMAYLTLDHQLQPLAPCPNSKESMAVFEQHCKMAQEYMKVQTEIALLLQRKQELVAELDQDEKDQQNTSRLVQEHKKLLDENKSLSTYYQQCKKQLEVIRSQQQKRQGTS
The settings on record: at 1 µM.

Test [7] has as its target T1, Mitogen-activated protein kinase kinase kinase 7 (Homo sapiens). The following applies: at 10 µM.
Test [8] addresses T2, Serine/threonine-protein kinase TAO1 (Homo sapiens) (UniProt Q7L7X3).
T2 sequence (whole entry): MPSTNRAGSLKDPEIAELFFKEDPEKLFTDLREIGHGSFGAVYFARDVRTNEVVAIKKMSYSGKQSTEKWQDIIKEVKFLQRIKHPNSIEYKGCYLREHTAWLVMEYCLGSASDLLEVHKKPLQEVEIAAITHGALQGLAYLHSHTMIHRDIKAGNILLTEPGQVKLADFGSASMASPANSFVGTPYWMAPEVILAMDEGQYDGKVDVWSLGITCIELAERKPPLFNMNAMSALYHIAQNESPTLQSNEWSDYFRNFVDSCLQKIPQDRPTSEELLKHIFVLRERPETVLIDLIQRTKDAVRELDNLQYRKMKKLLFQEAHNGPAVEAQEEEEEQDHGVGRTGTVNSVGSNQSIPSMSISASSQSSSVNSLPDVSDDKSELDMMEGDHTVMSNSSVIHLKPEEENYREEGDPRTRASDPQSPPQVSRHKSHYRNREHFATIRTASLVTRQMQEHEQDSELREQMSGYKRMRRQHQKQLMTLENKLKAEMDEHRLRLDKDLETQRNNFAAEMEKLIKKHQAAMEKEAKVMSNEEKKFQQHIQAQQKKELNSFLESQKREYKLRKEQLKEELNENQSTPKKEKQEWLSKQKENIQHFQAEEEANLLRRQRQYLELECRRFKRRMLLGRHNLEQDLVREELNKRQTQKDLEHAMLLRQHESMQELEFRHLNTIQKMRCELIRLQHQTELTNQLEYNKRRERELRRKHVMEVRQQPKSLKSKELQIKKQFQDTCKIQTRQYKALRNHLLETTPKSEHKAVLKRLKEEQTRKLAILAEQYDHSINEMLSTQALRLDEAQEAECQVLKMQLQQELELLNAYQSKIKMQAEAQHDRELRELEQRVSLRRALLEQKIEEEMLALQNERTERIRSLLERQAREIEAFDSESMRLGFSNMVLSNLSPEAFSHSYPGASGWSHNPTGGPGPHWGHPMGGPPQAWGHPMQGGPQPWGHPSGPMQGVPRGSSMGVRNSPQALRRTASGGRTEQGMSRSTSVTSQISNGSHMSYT
The settings on record: at 10 µM.

Test [9] concerns the target T3, Serine/threonine-protein kinase TAO2 (Homo sapiens) (UniProt Q9UL54).
T3 sequence (whole entry): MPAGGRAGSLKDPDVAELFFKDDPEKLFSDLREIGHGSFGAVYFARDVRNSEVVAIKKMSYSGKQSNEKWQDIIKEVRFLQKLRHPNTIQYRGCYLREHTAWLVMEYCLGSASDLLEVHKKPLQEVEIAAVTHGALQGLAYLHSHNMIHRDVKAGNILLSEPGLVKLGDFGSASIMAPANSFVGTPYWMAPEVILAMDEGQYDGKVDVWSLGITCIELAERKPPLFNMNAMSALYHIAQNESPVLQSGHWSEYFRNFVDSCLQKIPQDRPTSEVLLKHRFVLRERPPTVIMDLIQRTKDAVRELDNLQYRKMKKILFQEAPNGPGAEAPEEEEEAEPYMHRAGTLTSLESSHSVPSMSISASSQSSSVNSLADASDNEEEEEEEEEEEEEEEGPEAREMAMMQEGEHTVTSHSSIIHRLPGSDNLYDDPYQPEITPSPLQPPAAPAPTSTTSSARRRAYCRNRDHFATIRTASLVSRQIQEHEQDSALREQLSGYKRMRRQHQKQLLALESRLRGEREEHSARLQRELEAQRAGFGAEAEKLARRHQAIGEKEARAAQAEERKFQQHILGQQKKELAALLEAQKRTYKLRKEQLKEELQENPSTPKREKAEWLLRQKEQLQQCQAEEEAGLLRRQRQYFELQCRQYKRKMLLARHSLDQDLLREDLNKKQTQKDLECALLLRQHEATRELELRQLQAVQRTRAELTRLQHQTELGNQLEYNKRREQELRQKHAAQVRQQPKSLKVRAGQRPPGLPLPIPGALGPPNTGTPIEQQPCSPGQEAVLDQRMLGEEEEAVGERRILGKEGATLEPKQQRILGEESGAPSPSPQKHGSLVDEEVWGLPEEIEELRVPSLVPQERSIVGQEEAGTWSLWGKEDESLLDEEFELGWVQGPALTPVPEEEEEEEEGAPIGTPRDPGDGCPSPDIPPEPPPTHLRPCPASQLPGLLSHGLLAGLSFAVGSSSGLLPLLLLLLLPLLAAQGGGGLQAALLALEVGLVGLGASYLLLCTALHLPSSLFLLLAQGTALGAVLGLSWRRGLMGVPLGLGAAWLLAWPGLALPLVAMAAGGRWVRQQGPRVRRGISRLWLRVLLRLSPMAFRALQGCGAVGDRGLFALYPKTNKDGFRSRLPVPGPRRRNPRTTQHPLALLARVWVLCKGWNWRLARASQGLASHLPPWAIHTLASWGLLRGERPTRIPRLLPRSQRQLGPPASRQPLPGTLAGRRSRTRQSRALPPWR
The following applies: at 10 µM.

Test [10] addresses T4, Serine/threonine-protein kinase TAO3 (Homo sapiens) (UniProt Q9H2K8).
T4 sequence (whole entry): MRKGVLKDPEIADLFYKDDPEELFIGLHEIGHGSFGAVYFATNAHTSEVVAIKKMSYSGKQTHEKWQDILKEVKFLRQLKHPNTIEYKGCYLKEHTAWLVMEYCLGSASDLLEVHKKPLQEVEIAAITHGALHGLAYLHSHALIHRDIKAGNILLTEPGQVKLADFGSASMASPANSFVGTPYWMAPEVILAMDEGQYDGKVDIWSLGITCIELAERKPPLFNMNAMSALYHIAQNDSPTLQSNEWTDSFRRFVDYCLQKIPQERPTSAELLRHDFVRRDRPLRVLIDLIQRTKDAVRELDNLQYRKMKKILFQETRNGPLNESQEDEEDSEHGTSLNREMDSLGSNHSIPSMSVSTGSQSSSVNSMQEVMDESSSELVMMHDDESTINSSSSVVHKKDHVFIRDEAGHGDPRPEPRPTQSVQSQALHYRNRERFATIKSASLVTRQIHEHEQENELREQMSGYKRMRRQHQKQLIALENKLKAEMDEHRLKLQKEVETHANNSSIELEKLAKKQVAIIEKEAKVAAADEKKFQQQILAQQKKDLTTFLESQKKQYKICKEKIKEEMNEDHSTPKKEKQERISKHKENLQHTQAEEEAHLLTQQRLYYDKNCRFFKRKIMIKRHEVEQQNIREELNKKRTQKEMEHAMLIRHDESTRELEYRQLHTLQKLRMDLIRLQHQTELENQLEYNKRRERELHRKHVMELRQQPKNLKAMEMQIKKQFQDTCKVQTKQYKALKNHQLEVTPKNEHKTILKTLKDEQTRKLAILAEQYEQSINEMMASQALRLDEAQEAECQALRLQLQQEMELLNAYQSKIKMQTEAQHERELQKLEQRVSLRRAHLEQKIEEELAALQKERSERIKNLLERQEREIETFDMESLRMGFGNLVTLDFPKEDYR
The settings on record: at 1 µM.

The target of test [11] is T4, Serine/threonine-protein kinase TAO3 (Homo sapiens). The following applies: at 10 µM.
In test [12] the target is T5, Serine/threonine-protein kinase TBK1 (Homo sapiens) (UniProt Q9UHD2).
T5 sequence (whole entry): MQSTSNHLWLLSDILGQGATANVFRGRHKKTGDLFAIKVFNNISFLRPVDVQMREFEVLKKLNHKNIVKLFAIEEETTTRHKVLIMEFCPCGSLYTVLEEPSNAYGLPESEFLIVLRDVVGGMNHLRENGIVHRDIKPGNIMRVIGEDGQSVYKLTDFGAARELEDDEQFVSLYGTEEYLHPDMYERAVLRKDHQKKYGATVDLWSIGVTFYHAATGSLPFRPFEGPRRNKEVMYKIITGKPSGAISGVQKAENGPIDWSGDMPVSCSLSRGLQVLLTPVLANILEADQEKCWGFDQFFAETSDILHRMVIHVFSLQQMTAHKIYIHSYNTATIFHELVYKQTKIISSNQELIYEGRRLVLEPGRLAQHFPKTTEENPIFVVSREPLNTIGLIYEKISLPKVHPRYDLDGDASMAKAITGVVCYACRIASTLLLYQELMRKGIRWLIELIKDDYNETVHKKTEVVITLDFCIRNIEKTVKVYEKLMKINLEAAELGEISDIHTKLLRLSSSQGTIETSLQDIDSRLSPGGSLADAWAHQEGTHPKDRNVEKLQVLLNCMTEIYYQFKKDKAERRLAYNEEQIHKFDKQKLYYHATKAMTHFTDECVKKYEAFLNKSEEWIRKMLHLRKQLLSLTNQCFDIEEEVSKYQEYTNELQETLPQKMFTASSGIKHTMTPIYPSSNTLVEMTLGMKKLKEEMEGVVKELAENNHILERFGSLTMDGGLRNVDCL
The settings on record: at 1 µM.

The target in test [13] is T5, Serine/threonine-protein kinase TBK1 (Homo sapiens). The following applies: at 10 µM.
Test [14] addresses T6, TGF-beta receptor type-1 (Homo sapiens) (UniProt P36897).
T6 sequence (whole entry): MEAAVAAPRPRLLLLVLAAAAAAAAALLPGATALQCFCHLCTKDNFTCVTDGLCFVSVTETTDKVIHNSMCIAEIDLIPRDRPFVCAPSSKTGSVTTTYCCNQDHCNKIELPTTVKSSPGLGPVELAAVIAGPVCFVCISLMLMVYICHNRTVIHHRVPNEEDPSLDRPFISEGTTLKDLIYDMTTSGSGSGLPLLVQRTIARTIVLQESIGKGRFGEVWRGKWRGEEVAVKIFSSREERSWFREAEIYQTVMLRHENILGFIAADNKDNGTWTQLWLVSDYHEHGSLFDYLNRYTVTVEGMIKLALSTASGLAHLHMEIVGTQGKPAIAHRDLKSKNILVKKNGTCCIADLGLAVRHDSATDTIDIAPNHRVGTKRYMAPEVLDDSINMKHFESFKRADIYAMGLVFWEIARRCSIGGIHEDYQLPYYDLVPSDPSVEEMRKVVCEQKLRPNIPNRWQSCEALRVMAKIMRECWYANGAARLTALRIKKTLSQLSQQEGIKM
The following applies: at 1 µM.

Test [15] deals with T6, TGF-beta receptor type-1 (Homo sapiens). The settings on record: at 10 µM.
In test [16] the target is Insulin-like growth factor 1 receptor (Homo sapiens) (UniProt P08069). The settings on record: at 1 µM.
Insulin-like growth factor 1 receptor (Homo sapiens), sequence (P08069 31-736 limits assumed): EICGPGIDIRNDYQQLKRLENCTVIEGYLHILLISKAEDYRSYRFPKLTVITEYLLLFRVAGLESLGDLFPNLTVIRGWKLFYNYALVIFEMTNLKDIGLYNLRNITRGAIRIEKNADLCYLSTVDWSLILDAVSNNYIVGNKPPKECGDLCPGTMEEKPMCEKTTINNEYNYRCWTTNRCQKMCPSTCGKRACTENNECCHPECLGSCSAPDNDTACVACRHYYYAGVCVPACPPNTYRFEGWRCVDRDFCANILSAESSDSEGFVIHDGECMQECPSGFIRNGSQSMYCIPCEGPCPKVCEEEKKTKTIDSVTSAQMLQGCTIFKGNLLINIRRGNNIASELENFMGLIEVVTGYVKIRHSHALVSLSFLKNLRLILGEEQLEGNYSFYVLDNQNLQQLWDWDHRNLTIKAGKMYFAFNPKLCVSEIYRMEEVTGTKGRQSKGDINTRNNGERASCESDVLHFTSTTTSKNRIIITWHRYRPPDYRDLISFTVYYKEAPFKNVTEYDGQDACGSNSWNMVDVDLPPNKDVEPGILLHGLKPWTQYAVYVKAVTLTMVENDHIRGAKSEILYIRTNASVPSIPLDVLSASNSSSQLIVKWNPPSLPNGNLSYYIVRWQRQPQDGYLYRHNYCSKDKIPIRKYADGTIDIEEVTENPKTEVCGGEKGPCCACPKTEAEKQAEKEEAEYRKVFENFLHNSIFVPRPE
Insulin-like growth factor 1 receptor (Homo sapiens), sequence (P08069 741-1367 limits assumed): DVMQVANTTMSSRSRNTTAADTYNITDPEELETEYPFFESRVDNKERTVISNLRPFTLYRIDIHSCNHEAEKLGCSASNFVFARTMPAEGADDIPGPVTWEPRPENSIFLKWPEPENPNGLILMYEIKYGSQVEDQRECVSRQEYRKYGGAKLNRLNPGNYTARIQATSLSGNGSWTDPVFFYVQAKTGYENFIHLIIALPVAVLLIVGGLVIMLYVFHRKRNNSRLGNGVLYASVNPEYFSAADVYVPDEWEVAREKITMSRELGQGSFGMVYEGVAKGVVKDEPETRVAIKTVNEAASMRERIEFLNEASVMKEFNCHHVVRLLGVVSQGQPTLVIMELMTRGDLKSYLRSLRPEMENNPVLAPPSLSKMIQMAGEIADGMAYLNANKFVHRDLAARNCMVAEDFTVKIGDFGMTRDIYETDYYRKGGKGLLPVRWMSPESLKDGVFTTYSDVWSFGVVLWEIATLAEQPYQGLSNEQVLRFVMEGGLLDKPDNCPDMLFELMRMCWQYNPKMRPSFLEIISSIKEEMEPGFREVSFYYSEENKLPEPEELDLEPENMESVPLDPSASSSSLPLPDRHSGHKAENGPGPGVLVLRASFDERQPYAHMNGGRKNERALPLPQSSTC
Test [17] shares this target. The settings on record: at 10 µM.
Test [18] concerns the target T2, Serine/threonine-protein kinase TAO1 (Homo sapiens). The settings on record: at 1 µM.
Test [19] concerns the target T3, Serine/threonine-protein kinase TAO2 (Homo sapiens). The settings on record: at 1 µM.

Serine/threonine-protein kinase 33 (Homo sapiens), sequence (Q9BYT3 whole entry, looked up): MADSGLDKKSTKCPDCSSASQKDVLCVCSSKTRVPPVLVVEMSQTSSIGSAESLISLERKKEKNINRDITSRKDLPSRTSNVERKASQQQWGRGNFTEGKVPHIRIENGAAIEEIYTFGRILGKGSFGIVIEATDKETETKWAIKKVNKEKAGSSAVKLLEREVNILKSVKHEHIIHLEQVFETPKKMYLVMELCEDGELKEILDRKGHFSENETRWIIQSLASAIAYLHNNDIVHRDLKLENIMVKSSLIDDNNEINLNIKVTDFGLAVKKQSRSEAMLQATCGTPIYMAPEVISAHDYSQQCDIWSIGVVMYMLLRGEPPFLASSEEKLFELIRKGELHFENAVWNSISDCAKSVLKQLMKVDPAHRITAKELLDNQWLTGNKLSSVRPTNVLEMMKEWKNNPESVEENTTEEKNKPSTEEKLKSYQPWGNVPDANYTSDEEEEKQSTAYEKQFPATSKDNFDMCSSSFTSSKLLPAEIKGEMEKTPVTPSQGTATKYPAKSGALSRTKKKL
Serine/threonine-protein kinase PLK2 (Homo sapiens), sequence (Q9NYY3 whole entry, looked up): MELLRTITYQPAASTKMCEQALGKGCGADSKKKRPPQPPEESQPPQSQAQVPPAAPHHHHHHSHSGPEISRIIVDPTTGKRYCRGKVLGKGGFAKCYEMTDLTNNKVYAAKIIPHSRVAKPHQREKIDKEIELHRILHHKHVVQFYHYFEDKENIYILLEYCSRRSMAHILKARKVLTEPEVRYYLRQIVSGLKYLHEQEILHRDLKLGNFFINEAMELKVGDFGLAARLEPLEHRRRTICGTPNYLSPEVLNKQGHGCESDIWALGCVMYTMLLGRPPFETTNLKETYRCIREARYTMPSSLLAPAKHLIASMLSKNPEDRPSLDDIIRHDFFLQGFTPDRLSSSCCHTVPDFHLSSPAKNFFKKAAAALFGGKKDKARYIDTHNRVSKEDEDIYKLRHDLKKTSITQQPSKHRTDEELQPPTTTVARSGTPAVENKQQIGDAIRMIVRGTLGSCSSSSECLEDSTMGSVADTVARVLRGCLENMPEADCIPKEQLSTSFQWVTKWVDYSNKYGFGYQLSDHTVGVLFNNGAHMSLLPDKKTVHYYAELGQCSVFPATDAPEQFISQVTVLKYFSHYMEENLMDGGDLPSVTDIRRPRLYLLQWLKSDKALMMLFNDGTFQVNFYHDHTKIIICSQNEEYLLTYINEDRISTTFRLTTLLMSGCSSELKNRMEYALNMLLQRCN

On to `COc1ccc2c(c[n+](C)c3c4cc5c(cc4ccc23)OCO5)c1OC`, for which the residual activity in [1] came to 97%; in [2] it was 92%; in [3] it was 71%; in test [4] it was 132%; in test [5], 82%; in test [6], 92%. For the same molecule, the residual activity in test [7] came out at 94%; in test [8], 87%; in test [9], 93%; in test [10], 99%; in [11], 90%; in [12] it was 81%. The residual activity came out at 65% in [13]; 82% in test [14]; 89% in test [15]; 93% in test [16]; 82% in [17].
Consider `CC(C)(C)c1cc(C=C(C#N)C#N)cc(Br)c1O`, for which the residual activity in test [1] turned out to be 110%; in [2], 108%; in [3] it was 67%; in test [4], 128%; in test [6] it was 104%; in test [7] it was 103%. Also, the residual activity in test [18] was found to be 112%; in test [8] it was 70%; in test [19] it was 113%; in test [9], 103%; in test [10] it was 101%; in [11], 97%. For the same molecule, the residual activity amounted to 103% in test [12]; 97% in test [14]; 97% in test [15]; 105% in [16]; 104% in test [17].
